Growth data for eight molecules are collected here from PubChem BioAssay (NCI).

This is part of a sample that, as a whole, favours compounds with a hit. Of some 83,000 tested, about 20% had one in any assay.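 Cell lines were cultured in 96-well plates, exposed to a single compound concentration, and assessed for percent growth 48 hours later.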 A number with no mark means an inactive call. Activity calls are given as the source filed them. The calls were made as follows: active = growth percent below 10; inactive = the rest.

Test systems include HT29 colon; SNB-75 CNS; SNB-19 CNS; U251 CNS; PC-3 prostate; SK-MEL-5 melanoma; UACC-62 melanoma; LOX IMVI melanoma; SK-MEL-28 melanoma; SK-MEL-2 melanoma; EKVX NSCLC; SN12C renal; UO-31 renal; TK-10 renal; ACHN renal; CAKI-1 renal; CCRF-CEM leukemia; MOLT-4 leukemia; A498 renal.
Assay in all cases: NCI-60 one-dose screen, 48 h (100 = growth as untreated, 0 = no growth, -100 = all killed)
Holding throughout (conditions): 10 µM unless noted

Consider `O=C(c1ccccc1)C1C(=O)N2C(=S)N(c3ccccc3)C(=O)C2C1c1ccc(Cl)cc1` (stereo not drawn), for which the growth is 111% in the assay on HT29 colon; 96.5% in the assay on SNB-75 CNS; 93.8% with SNB-19 CNS; 98.4% in the assay on U251 CNS; 86.7% with PC-3 prostate; 91.6% in the assay on SK-MEL-5 melanoma. Besides, the growth in the assay with UACC-62 melanoma is 88%; with LOX IMVI melanoma it was 90.2%; with SK-MEL-28 melanoma, 93.8%; in the assay on SK-MEL-2 melanoma it was 99.5%; in the assay with EKVX NSCLC, 100%; in the assay with SN12C renal, 91.7%. Moreover, the growth in the assay on UO-31 renal was 66.8%; in the assay on TK-10 renal, 126%; in the assay with ACHN renal, 91.8%; with CAKI-1 renal, 82.9%; in the assay on CCRF-CEM leukemia it was 98%; in the assay on MOLT-4 leukemia, 102%.
As to `CCOC(=O)C1=NN(c2ccccc2)C(=O)/C1=C\N1C(=O)CC(=O)NC1=S`, the growth with HT29 colon was 99.7%; in the assay with SNB-75 CNS, 10.6%; in the assay with SNB-19 CNS it was 97.4%; in the assay on U251 CNS it was 91%; with PC-3 prostate, 96.4%; with SK-MEL-5 melanoma it was 99.6%. For the same molecule, the growth in the assay on UACC-62 melanoma is 87.5%; with LOX IMVI melanoma, 93.7%; in the assay with SK-MEL-28 melanoma it was 114%; with SK-MEL-2 melanoma, 98%; with EKVX NSCLC, 103%; in the assay with SN12C renal, 95.6%. For the same molecule, the growth with UO-31 renal was 77.4%; in the assay with TK-10 renal, 96%; in the assay with ACHN renal, 101%; with CAKI-1 renal, 41.2%; with A498 renal it was 104%; in the assay with CCRF-CEM leukemia, 96.2%. For the same molecule, the growth with MOLT-4 leukemia was 99%.
Turning to `C=C(C)[C@@H]1CC[C@]2(C(=O)OC)CC[C@]3(C)[C@H](CC[C@@H]4[C@@]5(C)C/C(=C/NC(N)=S)C(=O)C(C)(C)[C@@H]5CC[C@]43C)[C@@H]12`, the growth in the assay on HT29 colon was 71%; in the assay with SNB-75 CNS, 118%; in the assay with SNB-19 CNS, 97.1%; with U251 CNS, 90.7%; with PC-3 prostate, 67.6%; with SK-MEL-5 melanoma, 87.1%. For the same molecule, the growth in the assay with UACC-62 melanoma was 87.4%; in the assay on LOX IMVI melanoma, 90.2%; in the assay on SK-MEL-28 melanoma, 98.9%; in the assay on SK-MEL-2 melanoma, 103%; in the assay with EKVX NSCLC, 91.3%; in the assay on SN12C renal, 58.9%. Also, the growth with TK-10 renal is 111%; in the assay on ACHN renal it was 77.6%; in the assay on CAKI-1 renal, 66.4%; in the assay on A498 renal, 114%; in the assay with CCRF-CEM leukemia, 84.7%; in the assay on MOLT-4 leukemia it was 70.3%.
As to `Nc1nc2c([nH]1)c1[nH]c3ccccc3c1c1[nH]c3ccccc3c21`, the growth with HT29 colon was 3.16% (active); with SNB-75 CNS, 44.5%; in the assay on SNB-19 CNS, 62.4%; with U251 CNS it was -6.57% (active); in the assay on PC-3 prostate it was 34.9%; in the assay with SK-MEL-5 melanoma, 58.7%. The growth is -31.9% (active) in the assay with UACC-62 melanoma; 4.23% (active) in the assay with LOX IMVI melanoma; -77.5% (active) in the assay with SK-MEL-28 melanoma; -23.5% (active) in the assay with SK-MEL-2 melanoma; 73.5% with EKVX NSCLC; 75.6% in the assay on SN12C renal. Also, the growth in the assay on TK-10 renal is 91.4%; with ACHN renal it was 59.1%; in the assay on CAKI-1 renal it was 83.2%; in the assay on A498 renal, 134%; in the assay on CCRF-CEM leukemia, -3.64% (active); with MOLT-4 leukemia it was -12.5% (active).
As to `CSc1nc2sc3c(c2c(=O)n1-c1ccc([N+](=O)[O-])cc1)CCCCC3`, the growth in the assay with HT29 colon was 92.6%; with SNB-75 CNS, 89.7%; with SNB-19 CNS, 86%; in the assay on U251 CNS it was 84.5%; in the assay on PC-3 prostate, 85.5%; in the assay on SK-MEL-5 melanoma it was 96.4%. For the same molecule, the growth in the assay on UACC-62 melanoma was 87.1%; in the assay on LOX IMVI melanoma it was 94.7%; in the assay with SK-MEL-28 melanoma it was 105%; with SK-MEL-2 melanoma it was 101%; with EKVX NSCLC, 85.7%; in the assay on SN12C renal, 88.3%. For the same molecule, the growth was 90.8% in the assay with UO-31 renal; 92.9% in the assay with TK-10 renal; 67.5% in the assay with ACHN renal; 71% in the assay with CAKI-1 renal; 80.2% in the assay on A498 renal; 93.3% with CCRF-CEM leukemia. For the same molecule, in the assay with MOLT-4 leukemia, the growth was 93.3%.
On to `COC(=O)c1n[nH]c2ccc3nc(-c4cn[nH]c4C(F)(F)F)c4c(c3c12)CCCC4`, for which the growth in the assay on HT29 colon is 25.7%; in the assay on SNB-75 CNS it was 28.8%; in the assay with SNB-19 CNS, 68.7%; in the assay with U251 CNS it was 41.7%; with PC-3 prostate it was 64.4%; with SK-MEL-5 melanoma, 40.4%. The growth in the assay with UACC-62 melanoma was 21.6%; in the assay on LOX IMVI melanoma, 21.7%; with SK-MEL-28 melanoma it was 25.5%; in the assay on SK-MEL-2 melanoma, 11.9%; with EKVX NSCLC, 64%; with SN12C renal it was 47.7%. Also, the growth in the assay with TK-10 renal was 19.4%; with ACHN renal, 39%; in the assay with CAKI-1 renal, 15.3%; in the assay with A498 renal, 5.79% (active); in the assay with CCRF-CEM leukemia it was 42.8%; in the assay on MOLT-4 leukemia, 50.4%.
Turning to `C1=CN2CC(c3ccccc3)=NNC2c2ccccc21` (stereo not drawn), the growth is 99.4% in the assay on HT29 colon; 37.5% in the assay with SNB-75 CNS; 105% with SNB-19 CNS; 103% with U251 CNS; 81.9% in the assay with PC-3 prostate; 92.8% with SK-MEL-5 melanoma. In addition, the growth in the assay with UACC-62 melanoma was 75.5%; with LOX IMVI melanoma, 92.8%; in the assay with SK-MEL-28 melanoma, 126%; with SK-MEL-2 melanoma, 89.7%; in the assay with EKVX NSCLC, 73.4%; in the assay with SN12C renal it was 88.8%. Further, the growth in the assay with UO-31 renal is 53.8%; in the assay with TK-10 renal, 120%; in the assay with ACHN renal it was 85.7%; with CAKI-1 renal, 65.2%; in the assay on A498 renal, 104%; in the assay with CCRF-CEM leukemia, 88.3%. Moreover, the growth in the assay with MOLT-4 leukemia was 40.2%.
As for `Cc1cccnc1NC(=S)Nc1ncccc1C`, the growth in the assay with HT29 colon is 103%; with SNB-75 CNS, 96.2%; in the assay on SNB-19 CNS, 104%; in the assay with U251 CNS, 99.7%; in the assay with PC-3 prostate, 99.9%; in the assay with SK-MEL-5 melanoma, 101%. Moreover, the growth in the assay with UACC-62 melanoma was 100%; in the assay with LOX IMVI melanoma, 107%; with SK-MEL-28 melanoma, 111%; with SK-MEL-2 melanoma, 103%; in the assay with EKVX NSCLC, 95.6%; in the assay with SN12C renal, 98.4%. For the same molecule, the growth in the assay on UO-31 renal was 108%; with TK-10 renal, 90.1%; with ACHN renal, 109%; in the assay with CAKI-1 renal it was 70.7%; in the assay with A498 renal it was 115%; with CCRF-CEM leukemia, 91.4%. In addition, the growth in the assay with MOLT-4 leukemia is 60.3%.
